What all share (assay): DAPPL (digital affinity profiling via proximity ligation, sequencing); 10 mM Tris-HCl pH 7.5, 50 mM NaCl, 1 mM DTT, 4% glycerol, room temperature, 30 min; GST-TFs on glutathione beads, 16-mer random dsDNA library, 0.1% formaldehyde crosslink after washing; high values mean tight binding
Conditions in all cases: protein: recombinant; tags: N-terminal GST; dsDNA, one strand shown

In one assay the target is T1, ERF (Homo sapiens, UniProt P50548 1-548).
T1 sequence: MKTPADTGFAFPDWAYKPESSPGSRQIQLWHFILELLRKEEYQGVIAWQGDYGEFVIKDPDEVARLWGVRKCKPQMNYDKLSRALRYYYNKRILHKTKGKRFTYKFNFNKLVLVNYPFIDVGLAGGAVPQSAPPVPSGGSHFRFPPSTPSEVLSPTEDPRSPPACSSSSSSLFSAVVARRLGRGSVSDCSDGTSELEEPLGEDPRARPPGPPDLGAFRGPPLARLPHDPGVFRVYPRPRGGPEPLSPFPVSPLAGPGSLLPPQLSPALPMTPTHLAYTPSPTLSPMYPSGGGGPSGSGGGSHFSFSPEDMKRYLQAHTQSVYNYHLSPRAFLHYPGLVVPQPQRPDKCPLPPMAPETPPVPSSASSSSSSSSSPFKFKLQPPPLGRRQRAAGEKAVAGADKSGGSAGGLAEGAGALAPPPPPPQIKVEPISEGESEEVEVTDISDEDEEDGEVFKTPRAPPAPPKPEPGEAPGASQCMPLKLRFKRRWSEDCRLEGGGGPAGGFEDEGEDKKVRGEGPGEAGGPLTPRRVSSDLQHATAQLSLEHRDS
The gist of the method: (§1)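 Yeast served to express human transcription factors as GST fusions, which were then captured on glutathione beads and labelled with DNA barcodes. Pooled with a tag-only sample, they were incubated with 200 nmole of a 16-mer random double-stranded DNA library for 30 min at room temperature in Tris/NaCl/DTT/glycerol buffer, washed, crosslinked with 0.1% formaldehyde, ligated by proximity, amplified by PCR and sequenced. Dividing each hexamer's read frequency for a factor by its frequency for the tag-only sample gives the binding signal.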

The next assay addresses T2, ETV3L (Homo sapiens, UniProt Q6ZN32 1-361).
T2 sequence: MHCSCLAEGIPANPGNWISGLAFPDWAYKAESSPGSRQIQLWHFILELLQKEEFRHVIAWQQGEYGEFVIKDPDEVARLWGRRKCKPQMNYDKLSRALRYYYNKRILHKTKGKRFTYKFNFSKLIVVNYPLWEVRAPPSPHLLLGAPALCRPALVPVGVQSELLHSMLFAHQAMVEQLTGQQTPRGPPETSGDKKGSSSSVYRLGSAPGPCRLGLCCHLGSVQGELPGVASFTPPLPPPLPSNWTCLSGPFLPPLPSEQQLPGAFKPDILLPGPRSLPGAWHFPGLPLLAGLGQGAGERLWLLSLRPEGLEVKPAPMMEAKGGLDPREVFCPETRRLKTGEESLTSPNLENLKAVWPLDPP
The gist of the method: as §1

The target in the next assay is T3, ETS2 (Homo sapiens, UniProt P15036 1-469).
T3 sequence: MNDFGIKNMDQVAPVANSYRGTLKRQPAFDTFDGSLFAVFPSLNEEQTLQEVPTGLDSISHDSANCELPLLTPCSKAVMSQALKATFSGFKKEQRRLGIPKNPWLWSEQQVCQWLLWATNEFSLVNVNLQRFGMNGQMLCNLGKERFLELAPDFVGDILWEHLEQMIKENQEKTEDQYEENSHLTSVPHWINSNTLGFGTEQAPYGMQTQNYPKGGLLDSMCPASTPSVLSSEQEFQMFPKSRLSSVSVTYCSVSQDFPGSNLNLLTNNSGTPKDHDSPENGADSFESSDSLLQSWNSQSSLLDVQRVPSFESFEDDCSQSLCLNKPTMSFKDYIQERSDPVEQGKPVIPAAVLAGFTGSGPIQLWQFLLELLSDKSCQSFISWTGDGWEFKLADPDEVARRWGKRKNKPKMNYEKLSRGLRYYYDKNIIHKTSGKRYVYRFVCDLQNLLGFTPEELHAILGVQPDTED
The gist of the method: as §1

The next assay addresses T4, SPDEF (Homo sapiens, UniProt O95238 1-335).
T4 sequence: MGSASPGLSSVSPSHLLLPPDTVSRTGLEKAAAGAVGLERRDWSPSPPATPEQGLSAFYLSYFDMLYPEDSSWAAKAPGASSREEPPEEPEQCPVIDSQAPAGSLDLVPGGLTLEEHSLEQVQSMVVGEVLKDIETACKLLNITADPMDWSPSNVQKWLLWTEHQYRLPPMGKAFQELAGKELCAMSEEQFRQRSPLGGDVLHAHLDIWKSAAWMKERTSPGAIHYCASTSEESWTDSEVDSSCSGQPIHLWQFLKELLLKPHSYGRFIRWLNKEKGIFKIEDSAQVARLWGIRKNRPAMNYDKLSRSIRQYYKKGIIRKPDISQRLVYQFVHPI
The method in brief: as §1

The target in the next assay is T5, ETV7 (Homo sapiens, UniProt Q9Y603 1-341).
T5 sequence: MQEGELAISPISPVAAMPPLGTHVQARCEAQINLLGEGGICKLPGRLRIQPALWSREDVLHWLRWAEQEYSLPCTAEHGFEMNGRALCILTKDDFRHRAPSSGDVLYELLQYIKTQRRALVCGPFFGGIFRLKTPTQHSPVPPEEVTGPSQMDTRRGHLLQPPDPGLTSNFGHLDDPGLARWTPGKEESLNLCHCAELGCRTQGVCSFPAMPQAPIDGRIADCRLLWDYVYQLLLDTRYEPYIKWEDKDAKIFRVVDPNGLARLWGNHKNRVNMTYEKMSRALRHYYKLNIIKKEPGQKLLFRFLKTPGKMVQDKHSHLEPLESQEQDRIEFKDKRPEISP
The method in brief: as §1

A further assay addresses T6, ELF5 (Homo sapiens, UniProt Q9UKW6-2 1-255).
T6 sequence: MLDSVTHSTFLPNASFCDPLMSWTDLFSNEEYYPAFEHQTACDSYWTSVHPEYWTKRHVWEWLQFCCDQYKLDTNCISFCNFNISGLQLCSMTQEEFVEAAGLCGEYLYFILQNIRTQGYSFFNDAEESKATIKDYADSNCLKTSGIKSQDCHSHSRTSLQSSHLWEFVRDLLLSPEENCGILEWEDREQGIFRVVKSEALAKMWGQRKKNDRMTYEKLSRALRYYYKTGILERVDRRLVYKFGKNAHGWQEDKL
The method in brief:
as §1

Another assay addresses T7, ETV3 (Homo sapiens, UniProt P41162-2 1-143).
T7 sequence: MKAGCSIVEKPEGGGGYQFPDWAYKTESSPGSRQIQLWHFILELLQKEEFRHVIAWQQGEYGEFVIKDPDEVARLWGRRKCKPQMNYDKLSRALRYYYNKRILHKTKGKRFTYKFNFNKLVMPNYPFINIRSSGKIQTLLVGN
The gist of the method: as §1

The next assay has as its target ETV6 (Homo sapiens, UniProt P41212 1-452). The method in brief: as §1

ETV6, sequence (P41212 whole entry): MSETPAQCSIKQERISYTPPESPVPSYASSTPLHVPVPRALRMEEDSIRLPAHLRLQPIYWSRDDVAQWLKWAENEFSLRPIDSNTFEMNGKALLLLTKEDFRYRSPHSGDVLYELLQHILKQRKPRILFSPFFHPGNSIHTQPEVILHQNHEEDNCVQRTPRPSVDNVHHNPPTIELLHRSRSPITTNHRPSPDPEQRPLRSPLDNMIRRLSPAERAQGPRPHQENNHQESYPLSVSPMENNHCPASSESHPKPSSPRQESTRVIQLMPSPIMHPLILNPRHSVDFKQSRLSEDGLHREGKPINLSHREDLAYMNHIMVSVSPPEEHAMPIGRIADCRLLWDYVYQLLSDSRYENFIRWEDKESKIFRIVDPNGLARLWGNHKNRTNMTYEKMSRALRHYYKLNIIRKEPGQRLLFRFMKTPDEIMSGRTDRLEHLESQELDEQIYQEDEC

GAATTG: the binding signal was 1.1 fold enrichment (6-mer frequency, TF over GST control) with ERF; 1.07 fold enrichment (6-mer frequency, TF over GST control) with ETV3L; 1.13 fold enrichment (6-mer frequency, TF over GST control) with ETS2; 1.14 fold enrichment (6-mer frequency, TF over GST control) in the assay with SPDEF; 1.22 fold enrichment (6-mer frequency, TF over GST control) with ETV7; 1.13 fold enrichment (6-mer frequency, TF over GST control) with ELF5. Moreover, the binding signal in the assay with ETV3 is 1.03 fold enrichment (6-mer frequency, TF over GST control); with ETV6, 1.06 fold enrichment (6-mer frequency, TF over GST control).
Regarding TCTGTA, the binding signal with ERF was 1.16 fold enrichment (6-mer frequency, TF over GST control); with ETV3L, 1.24 fold enrichment (6-mer frequency, TF over GST control); in the assay with ETS2, 1.27 fold enrichment (6-mer frequency, TF over GST control); with SPDEF, 1.26 fold enrichment (6-mer frequency, TF over GST control); with ETV7 it was 1.03 fold enrichment (6-mer frequency, TF over GST control); with ELF5 it was 1.17 fold enrichment (6-mer frequency, TF over GST control). For the same sequence, the binding signal with ETV3 is 1.25 fold enrichment (6-mer frequency, TF over GST control); with ETV6 it was 1.18 fold enrichment (6-mer frequency, TF over GST control).
Take CTACGT: the binding signal in the assay with ERF was 1.24 fold enrichment (6-mer frequency, TF over GST control); in the assay with ETV3L, 1.29 fold enrichment (6-mer frequency, TF over GST control); with ETS2, 1.12 fold enrichment (6-mer frequency, TF over GST control); in the assay with SPDEF, 1.12 fold enrichment (6-mer frequency, TF over GST control); with ETV7 it was 1.35 fold enrichment (6-mer frequency, TF over GST control); with ELF5, 1.27 fold enrichment (6-mer frequency, TF over GST control). The binding signal with ETV3 is 1.17 fold enrichment (6-mer frequency, TF over GST control); with ETV6, 1.42 fold enrichment (6-mer frequency, TF over GST control).
In the case of AGATGC, the binding signal with ERF is 1.23 fold enrichment (6-mer frequency, TF over GST control); in the assay with ETV3L it was 1.09 fold enrichment (6-mer frequency, TF over GST control); in the assay with ETS2, 1.09 fold enrichment (6-mer frequency, TF over GST control); with SPDEF, 1.03 fold enrichment (6-mer frequency, TF over GST control); in the assay with ETV7, 1.03 fold enrichment (6-mer frequency, TF over GST control); with ELF5 it was 1.12 fold enrichment (6-mer frequency, TF over GST control). The binding signal with ETV3 is 1.06 fold enrichment (6-mer frequency, TF over GST control); with ETV6, 1.04 fold enrichment (6-mer frequency, TF over GST control).
Regarding ACTGAA, the binding signal with ERF was 1.13 fold enrichment (6-mer frequency, TF over GST control); with ETV3L, 1.1 fold enrichment (6-mer frequency, TF over GST control); in the assay with ETS2, 1.23 fold enrichment (6-mer frequency, TF over GST control); with SPDEF, 1.21 fold enrichment (6-mer frequency, TF over GST control); with ETV7, 1.06 fold enrichment (6-mer frequency, TF over GST control); with ELF5, 1.11 fold enrichment (6-mer frequency, TF over GST control). Further, the binding signal with ETV3 is 1.21 fold enrichment (6-mer frequency, TF over GST control); with ETV6, 1.17 fold enrichment (6-mer frequency, TF over GST control).
Turning to GAACAC, the binding signal in the assay with ERF was 1.11 fold enrichment (6-mer frequency, TF over GST control); with ETV3L, 1.18 fold enrichment (6-mer frequency, TF over GST control); with ETS2, 1.12 fold enrichment (6-mer frequency, TF over GST control); in the assay with SPDEF, 1.26 fold enrichment (6-mer frequency, TF over GST control); with ETV7, 1.15 fold enrichment (6-mer frequency, TF over GST control); with ELF5, 1.17 fold enrichment (6-mer frequency, TF over GST control). Moreover, the binding signal with ETV3 was 1.14 fold enrichment (6-mer frequency, TF over GST control); with ETV6 it was 1.13 fold enrichment (6-mer frequency, TF over GST control).
Turning to TACTCG, the binding signal is 1.3 fold enrichment (6-mer frequency, TF over GST control) in the assay with ERF; 1.27 fold enrichment (6-mer frequency, TF over GST control) with ETV3L; 1.28 fold enrichment (6-mer frequency, TF over GST control) in the assay with ETS2; 1.2 fold enrichment (6-mer frequency, TF over GST control) with SPDEF; 1.27 fold enrichment (6-mer frequency, TF over GST control) in the assay with ETV7; 1.25 fold enrichment (6-mer frequency, TF over GST control) with ELF5. Also, the binding signal was 1.28 fold enrichment (6-mer frequency, TF over GST control) in the assay with ETV3 and 1.28 fold enrichment (6-mer frequency, TF over GST control) in the assay with ETV6.
